ERK AVP block – qHTS Assay for Inhibitors of the ERK Signaling Pathway using a Homogeneous Screening Assay | HEK293-V1b, vasopressin-stimulated pERK AlphaScreen | Potency, µM (highest dose often 57.5 µM), for the others: at the top dose activity, negative = inhibition, hits mostly inhibitors | actives 0.99% (n = 72,000) | AID 995, 2007; also: % is scaled to controls: 0 for no effect and ±100 for the full control effect; nearly all actives have a fitted effect of over 55% in size
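HEK293 cells stably expressing V1b receptor, seeded overnight in 1% FBS, were treated with compounds for 30 min at 37C, then stimulated 5 min with 25 nM vasopressin; phospho-ERK read by AlphaScreen SureFire after lysis.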
IkB sig inh – IkB Signaling; ABC-DLBCL IkBa-CBG/CBR dual luciferase ratio, 4 h; response scale: scaled: untreated 0%, proteasome inhibitor 100%; Potency, µM (doses to about 57.1 µM), without a hit: at the highest dose IkBa stabilization activation; actives 0.04% (n = 110,000); active = well fitted curve in the direction sought with a large enough effect in the signal ratio, not every such curve was filed as active; inconclusive = small, poorly fitted or top-dose-only effect, or a change in a side signal; the % refers to the signal ratio;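 also: the direction sought is a rising ratio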
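Luminescence ratio of IκBα-fused green versus native red beetle luciferase in OCI-Ly3 cells, 4 h post-doxycycline with compound; red signal alone, scaled from basal (0%) to zero light (-100%), flagged nonspecific or cytotoxic effects.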
CRE-bla Fsk – Cell signaling CRE-BLA (Fsk stim); CHO CRE-bla reporter (cAMP response element driving beta-lactamase), forskolin EC10, beta-lactamase ratio; Potency, µM (doses to about 38.2 µM), for inactives: at the highest dose activity change, negative = inhibition, most hits filed as activators; actives 2.5% (n = 71,000); AID 662, 2007; active = well fitted activation curve with a large enough effect in the signal ratio, with a control signal flat, not every such curve was filed as active; inconclusive = small, poorly fitted or top-dose-only effect, or effect the other way, or a change in a side signal; the % refers to the signal ratio; also: % of control where 0% means no effect
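qHTS titration format; CRE-bla CHO reporter; stimulus EC10 NKH 477, a water-soluble forskolin. Read: CCF4 460/530 nm ratio. Potency expressed as AC50 for activators or inhibitors.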
Peg3 imprint – qHTS Assay for Compounds that Induce Erasure of Genomic Imprints. actives 0.02% (n = 110,000). Potency, µM (top dose mostly 60.7 µM), inactives show at the highest dose activity change, positive = activation, usual class: activators. mouse ES Peg3-LacZ reporter, beta-gal luminescence, 40 h
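Imprint erasure is scored as LacZ activity from the silenced maternal Peg3 allele in feeder-free female ES cells cultured 40 h with LIF. Luminescence is normalized to in-plate negative controls and fitted to the Hill equation.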
Numbers without * were called inactive; ? = inconclusive; . = no result given; ! = not confirmed by another sample; [ ] = remark or other dose. This is one part of a sample in which hits are shown more often than they occur. Unless noted, calls follow the shape of the dose curve; as a rule, active = well fitted curve in the direction sought with a large enough effect; inconclusive = small, poorly fitted or top-dose-only effect, or another doubt; inactive = no such curve, though single readings can be large; an effect the other way counts as inactive or inconclusive. Potency is read from the fitted curve at half-maximal effect.

SMILES	ERK AVP block	IkB sig inh	CRE-bla Fsk	Peg3 imprint
Cc1cc(SCC(=O)Nc2c(C)n(C)n(-c3ccccc3)c2=O)n2c(nc3ccccc32)c1C#N	-11.9%	0.8%	25.1µM*	2.8%
Cn1cc(-c2nc3cnc(Oc4cccc(Cl)c4)nc3n(C3CC3)c2=O)c2ccccc21	-42.7%	-3.5%[11.4 µM]	15.8µM*	7.4%
COCCn1c(=O)c(CCc2ccccc2)nc2cnc(Nc3ccccc3)nc21	-10.0%	-0.8%[11.4 µM]	?	3.9%
COC(=O)[C@H](CCSC)NC(=O)C/C=C\[C@@H](C)CO	-2.6%[11.5 µM]	.	.	.
Cn1c(C(=O)Nc2ccc3c(c2)OCO3)cc2c(=O)n(C)c3ccccc3c21	?	0.8%	1.58µM*	-12.9%
CC(=O)[C@H]1CC[C@@H]2[C@]1(C)CC=C1[C@@]23C=C[C@]2(C[C@H](O)CC[C@@]12C)[C@H](C(=O)O)[C@@H]3C(=O)O	.	.	.	1.4%[10.9 µM]
CCn1c(=O)cc(SCC(=O)NCc2ccccn2)c2ccccc21	4.1%	3.7%	7.94µM*	-9.3%
Cc1nc2c(c(=O)n1Cc1ccccc1Cl)c1nc3ccccc3nc1n2Cc1ccco1	25.1µM*	?	7.4%	-49.6%
COc1cc(C)cc(OC)c1/C=C\C(=O)O	10.9%[11.5 µM]	0.3%[11.4 µM]	7.0%[7.6 µM]	-6.5%[10.9 µM]
CC(=O)OC[C@@H]1O[C@@H](O/N=C2/C[C@@H](O)[C@@H](O)[C@@H]3[C@@H]4C(=O)N(c5cccc(Oc6ccccc6)c5)C(=O)[C@H]4CC[C@H]23)[C@H](OC(C)=O)[C@H](OC(C)=O)[C@@H]1OC(C)=O	6.2%[11.5 µM]	.	.	.
c1ccsc1	0.7%	1.1%	-0.5%	-3.1%
CN(C)c1nc(SCC#N)nc(N(C)C)n1	-20.4%	-1.5%	?	2.4%
Cn1c(/C(C#N)=C(\O)c2ccc(S(=O)(=O)N3CCCCC3)cc2)nc2ccccc21	24.9%	-1.1%	?	-4.3%
CC(C)OCCCNC(=O)c1cc2c(=O)n(C)c3ccccc3c2n1C	3.1%	-1.0%	2.51µM*	-10.3%
CCOC(=O)C1=C([Si](C)(C)C)c2ccccc2N(S(=O)(=O)C(F)(F)F)C1C(=O)OCC (stereo not drawn)	.	.	.	-22.8%
CC(C)n1c(SCc2ccc(Cl)cc2)nc2c1c(=O)[nH]c(=O)n2C	1.7%	0.1%	12.6µM*	-5.5%
COC(=O)NC(/C(C(=O)OC)=C(\C)NCc1ccccc1)c1ccc2ccccc2c1 (stereo not drawn)	21.7%[11.5 µM]	.	.	.
CCOc1ccc(-c2nc(C#N)c(N3CCN(Cc4ccccc4)CC3)o2)cc1	15.8µM*	0.0%	13.0%	-22.0%
COc1ccc(-n2nnnc2SCC(=O)Nc2ccc3c(c2)OCCO3)cc1OC	5.1%	-1.0%	10µM*	-19.2%
COc1ccc2c(c1)C(c1ccccc1C)CC(=O)O2 (stereo not drawn)	.	.	.	-4.8%[97.3 µM]
COc1ccccc1-c1ccc2ncnc(NCc3cnc(C)cn3)c2c1	20µM*	1.6%[11.4 µM]	?	-21.7%
CNc1nc(NC)nc(-n2c(C(F)(F)F)nc3ccccc32)n1	?	-5.4%	12.6µM*	-12.7%
COc1cccc(NC(=O)c2cc3c(=O)n(C)c4ccccc4c3n2C)c1	.	-1.6%	.	6.7%[10.9 µM]
CCOC(=O)c1ccc(NC(=O)CCc2nc(-c3ccccc3)no2)cc1	15.8µM*	?	?	-34.1%
O=C(CSc1nc2ccccc2s1)NC(=O)NCc1ccco1	-11.3%	?	-17.6%	-21.7%
SMILES	ERK AVP block	IkB sig inh	CRE-bla Fsk	Peg3 imprint
O=C(NCc1ccco1)c1cnn2c(C(F)(F)F)cc(-c3cccs3)nc12	6.5%	11.1%	10µM*	.
CCNc1nc(NCC)n2c(SCc3nc4ccccc4c(=O)[nH]3)nnc2n1	-25.1%	-0.2%	0.251µM*	-8.7%
CCCCOn1c(C)c(C(=O)OCC)c2c3no[n+]([O-])c3ccc21	20.5%	-0.5%	?	9.5%
CC(=O)NCCn1c(SCc2cc(=O)n3cc(Cl)ccc3n2)nc2ccccc2c1=O	4.8%	-2.2%	0.631µM*	-15.4%
COc1ccccc1-c1ccc2ncnc(N3CCOCC3)c2c1	10µM*	-1.7%[11.4 µM]	?	-12.0%
Nc1nc2c(s1)CCc1c-2cnn1-c1ccccc1	25.1µM*	?	?	-71.9%
CCN1CCN(Cc2c(O)c(Cl)cc3c(C)cc(=O)oc23)CC1	1.1%	2.7%	3.98µM*	-6.2%
Cn1c(C(=O)NCc2ccccn2)cc2c(=O)n(C)c3ccccc3c21	-1.8%	0.3%	5.01µM*	-10.8%
C=CCn1c(NC(=O)c2ccco2)c(S(=O)(=O)c2ccccc2)c2nc3ccccc3nc21	?	1.7%	10µM*	-5.0%
O=C(O)c1ccncc1.O=C(O)c1ccncc1.[Cl][Pt]([Cl])([Cl])[Cl]	-5.6%[11.5 µM]	-2.0%[11.4 µM]	8.3%[7.6 µM]	-2.3%[10.9 µM]
O=c1c(-c2ccccc2)nc2cnc(Nc3ccccc3)nc2n1C[C@H]1CCCO1	-12.6%	0.0%[11.4 µM]	1.26µM*	?
COc1ccc(Cn2c(C)nc3c(c2=O)c2nc4ccccc4nc2n3Cc2ccco2)cc1	-11.7%	11.1%	?	-29.4%
COc1cccc(CSc2nc3sc(C)c(C)c3c(=O)n2Cc2ccco2)c1	59.2%	4.3%	-4.7%	-28.6%
COc1ccc2c(OC)c3ccoc3nc2c1OC	-17.9%	-0.6%[11.4 µM]	25.1µM*!	-20.1%
Cc1ccc(-c2nn(C)c(=O)c3ccccc23)cc1S(=O)(=O)NCCN1CCOCC1	25.1µM*	2.1%	7.94µM*	6.1%
NCOC(=O)Cc1ccc(Br)cc1	-16.0%[11.5 µM]	-0.7%[11.4 µM]	9.2%[7.6 µM]	3.7%[10.9 µM]
Cc1ccc2[nH]c(-c3ccc(F)cc3F)cc(=O)c2c1	.	.	.	-14.7%[97.3 µM]
COc1ncc2nc(-c3ccc(Cl)cc3)c(=O)n(C[C@H]3CCCO3)c2n1	-23.5%	2.3%[11.4 µM]	?	.
CCc1c(C(C)O)oc2ccc3c(C)cc(=O)oc3c12 (stereo not drawn)	?	-2.9%	3.16µM*	-10.8%
C[C@@]12CC[C@H]3[C@H](CC=C4C[C@@H](O)CC[C@@]43C)[C@@H]1CC[C@@H]2N(CCO)CCO	-0.3%[11.5 µM]	-1.5%[11.4 µM]	1.2%[7.6 µM]	.
COCCn1c(=O)c(C)nc2cnc(Nc3ccccc3)nc21	-19.4%	0.4%[11.4 µM]	7.94µM*	-5.6%
COc1ccc(NC(=O)CN2CCC(n3c(C)nc4cc(F)ccc43)CC2)c(OC)c1	-26.1%	0.5%	0.398µM*	-10.5%
CCc1cccc(NC(=O)CCc2nc(-c3cccs3)no2)c1	25.1µM*	?	4.4%	-8.2%
CCOC(=O)CCN1C(=O)[C@H]2[C@H]3[C@H](O)[C@H](O)C/C(=N/NC(=O)OCc4ccccc4)[C@@H]3CC[C@@H]2C1=O	-1.8%[11.5 µM]	.	.	.
COc1ccc(-c2nc(C(N)=O)c3[nH]c(=O)n(-c4cccc(C)c4)c3n2)c(OC)c1	.	-4.1%	10µM*	-7.4%
CCc1c(C)c(C#N)c2nc3ccccc3n2c1Nc1c(C)n(C)n(-c2ccccc2)c1=O	-10.6%	0.4%	?	5.0%
Cc1cccc(-c2nnc(NC(=O)c3ccc(Cl)cc3)o2)c1	?	7.94µM*	-3.1%	0.7%
CCOc1ccc(-c2nnn(CC(=O)Nc3cc(OC)ccc3OC)n2)cc1OCC	-10.0%	0.6%	3.16µM*	-0.5%
C=CCOCC/C=C1/c2ccccc2C(OC)C1C (stereo not drawn)	0.4%[11.5 µM]	.	.	.
